Compound activity (PubChem BioAssay)
This is a sample that favours compounds with a hit; in the whole collection about 2.8% have one here.
WRN helicase inh = inhibitors of human WRN helicase; WRN helicase unwinding, fluorescent forked duplex, kinetic; Potency, µM (titrated, usually from 114 µM), inactives show top-dose activity change, negative = inhibition, hits mostly inhibitors; 360,000 compounds, 0.46% hits; Q14191; also: potency is read from the fitted curve at half-maximal effect; % is scaled to controls: 0 for no effect and ±100 for the full control effect; nearly all actives have a fitted effect of over 55% in size
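Primary qHTS, 1536-well format. 20 nM WRN + compound, 15 min RT; start with 100 nM forked fluorophore/quencher duplex, 2 mM ATP (final); kinetic read ex 525/em 598 nm.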
POLI inh = inhibitors of human DNA polymerase iota; AID 588590; Potency, µM (highest dose often 115 µM), for inactives: at the top dose activity, negative = inhibition, most hits filed as inhibitors; Pol iota fluorescent replication assay, 10 min; 390,000 compounds, 1% hits; also: potency is read from the fitted curve at half-maximal effect
Target sequence (Q9UNA4 whole entry, looked up): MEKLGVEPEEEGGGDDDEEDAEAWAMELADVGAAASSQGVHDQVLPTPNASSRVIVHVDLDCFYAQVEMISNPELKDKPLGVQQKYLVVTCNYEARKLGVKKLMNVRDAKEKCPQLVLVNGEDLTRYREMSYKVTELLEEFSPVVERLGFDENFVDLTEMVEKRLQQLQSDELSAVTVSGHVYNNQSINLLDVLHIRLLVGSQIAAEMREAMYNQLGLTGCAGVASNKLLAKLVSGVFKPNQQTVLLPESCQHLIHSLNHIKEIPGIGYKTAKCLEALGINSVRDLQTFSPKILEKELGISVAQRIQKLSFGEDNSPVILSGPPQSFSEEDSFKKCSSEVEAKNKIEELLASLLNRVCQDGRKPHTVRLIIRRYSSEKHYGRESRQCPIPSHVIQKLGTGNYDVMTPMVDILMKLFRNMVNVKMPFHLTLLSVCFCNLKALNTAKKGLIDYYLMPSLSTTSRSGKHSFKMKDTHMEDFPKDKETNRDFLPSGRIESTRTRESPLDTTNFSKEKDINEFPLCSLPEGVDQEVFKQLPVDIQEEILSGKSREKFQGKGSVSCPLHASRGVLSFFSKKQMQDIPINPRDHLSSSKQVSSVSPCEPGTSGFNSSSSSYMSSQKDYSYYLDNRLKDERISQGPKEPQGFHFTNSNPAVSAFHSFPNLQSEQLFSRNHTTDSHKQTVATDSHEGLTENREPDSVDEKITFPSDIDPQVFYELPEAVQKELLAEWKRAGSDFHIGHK
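Fluorescent replication assay read twice, at 0 min and 10 min after adding 50 nM (final) substrate. Enzyme (10 nM) and compounds were first incubated 15 min at room temperature; enzyme-free buffer wells were negative controls.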
PI5P4Ka inh = inhibitors of human PI5P4K alpha; P48426; PI5P4Kalpha enzyme, ADP-Glo luminescence, 60 min; stronger effect = lower value; max response, %; 330,000 compounds, 1.2% hits; active = max response of -50% or lower; inconclusive = between -30% and -50%; inactive = -30% or higher; also: value at the top dose of about 77 µM; % is scaled to controls: 0 for no effect and ±100 for the full control effect
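Compounds were pin-transferred onto PI5P4Kalpha and substrate in HEPES pH 7.4 buffer with EGTA, CHAPS and 5% DMSO. ATP (5 microM final) started the reaction, which ran 60 minutes at room temperature before ADP-Glo detection.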
Pol beta inh = inhibitors of human DNA polymerase beta. AID 485314. Potency, µM (top dose mostly 114 µM), inactives show at the top dose activity change, negative = inhibition, usual class: inhibitors. P06746. 340,000 compounds, 1.3% hits. Pol beta primer extension/strand displacement, fluorescence kinetic; also: potency is read from the fitted curve at half-maximal effect; % is scaled to controls: 0 for no effect and ±100 for the full control effect
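Values derive from four-parameter Hill fits of normalized kinetic data: reads at 0 and 10 min following addition of 50 nM substrate to 10 nM Pol beta preincubated 15 min with compound.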
Pol kappa inh = blocks human DNA polymerase kappa activity | Q9UBT6 | purified Pol kappa, fluorescent DNA synthesis assay, 10 min | Potency, µM (top dose mostly 107 µM), inactives show top-dose activity, negative = inhibition, actives largely listed as inhibitors | 400,000 compounds, 0.53% hits | AID 588579; also: potency is read from the fitted curve at half-maximal effect; % is scaled to controls: 0 for no effect and ±100 for the full control effect
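Inhibition of 10 nM Pol kappa is measured by a fluorescent read-out at 0 and 10 min following addition of 50 nM substrate (final), with a 15-min room-temperature compound preincubation.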
Pol eta inh = inhibitors of human DNA polymerase eta. recombinant Pol eta, fluorescent DNA replication assay. 390,000 compounds, 1.2% hits. AID 588591. Q9Y253. Potency, µM (series often up to 114 µM), for inactives: at the top dose activity change, negative = inhibition, hits mostly inhibitors; also: potency is read from the fitted curve at half-maximal effect; % is scaled to controls: 0 for no effect and ±100 for the full control effect
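Pol eta at 10 nM preincubated with compounds 15 min at room temperature; reaction started with fluorescent substrate (50 nM final) and read kinetically at 0 and 10 min.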
* hit, by the source's call; ? = inconclusive; . = no result given; [ ] = remark or other dose. Unless noted, calls follow the shape of the dose curve; as a rule, active = well fitted curve in the direction sought with a large enough effect; inconclusive = small, poorly fitted or top-dose-only effect, or another doubt; inactive = no such curve, though single readings can be large; an effect the other way counts as inactive or inconclusive.

SMILES | WRN helicase inh | POLI inh | PI5P4Ka inh | Pol beta inh | Pol kappa inh | Pol eta inh
CCOc1ccc(N=Cc2ccc(N(C)C)cc2)c(O)c1 | -35.4% | . | -54.0* | . | . | ?
CCCCc1nn2c(=O)cc(COC(=O)c3cccc(NC(=O)c4cccs4)c3)nc2s1 | . | ? | . | -11.0% | -11.1%[60.1 µM] | -10.9%
CCN(CC)CCCN1C=C2C(=O)C(C)(OC(=O)CCC(=O)OC)C(=O)C(Br)=C2C=C1c1ccc(OC)cc1 (stereo unspecified) | -5.9% | ? | -29.7 | . | ? | 39.8µM*
O=C(CCCCCNC(=O)c1ccccc1Br)N=Nc1c(O)[nH]c2ccccc12 | -18.4%[57.1 µM] | 79.4µM* | -7.4 | 1.7% | -16.6% | -6.6%
O=C(O)c1ccc(/C=N\Nc2ccc(S(=O)(=O)N3CCOCC3)cc2[N+](=O)[O-])cc1 | -2.9% | -10.3% | -1.1 | ? | 9.9% | ?
CC(C)[C@@H]1O[C@H](CCc2ccccc2)CC2=C1C(=O)OC(C)(C)O2 | -3.7% | . | 9.9 | . | . | .
Cc1cccc(-n2nc3c(c2NC(=O)c2ccc(Br)o2)CSC3)c1 | -20.7% | -1.9% | . | 56.2µM* | -20.0% | -16.1%
Cc1cccc2nc3c(nc12)CCCC3 | 4.9% | -4.6% | 1.8 | 16.5% | 11.8% | -7.6%
O=Nc1[nH]c(=O)c(/C=C(\O)c2ccccc2)nc1NO | -15.1% | 3.98µM* | ? | ? | -16.7% | ?
CN1c2ccccc2C(C)(C)C12C=Cc1cc(O)ccc1O2 (stereo unspecified) | -27.8% | -10.9% | . | -0.3% | -11.2% | -12.2%
CCn1nc(CC(=O)Nc2ccc(-n3cnnn3)c(OC)c2)c2ccccc2c1=O | -12.0% | 0.5% | -2.2 | 31.6µM* | -20.8% | ?
Nc1c(N(CCC2=CCCCC2)C(=O)Cc2ccccc2F)c(=O)[nH]c(=O)n1Cc1ccccc1 | 0.4% | 14.3% | -16.7 | . | -4.7% | -8.3%
CC(C)Cn1c(SCc2nnc(-c3cccs3)o2)nc(O)cc1=O | -7.0%[57.1 µM] | 25.1µM* | ? | -6.2% | -42.0% | ?
O=C(Nc1ccc2nc(-c3ccco3)c(-c3ccco3)nc2c1)N1CCCCCC1 | 12.6µM* | 3.16µM* | . | 2.24µM* | 7.08µM* | 10µM*
Cc1cc(C(=O)O)ccc1-c1ccc(/C=C2\NC(=O)N(Cc3ccccc3Cl)C2=O)o1 | 50.1µM* | 5.62µM* | -67.4* | 14.1µM* | 22.4µM* | 4.47µM*
Brc1ccc(C2=CC(c3cccs3)n3ncnc3N2)cc1 (stereo unspecified) | -3.3% | ? | -21.0 | 50.1µM* | -23.6% | ?
CC(=O)Oc1c(C)cc(Cl)cc1C(=O)Nc1ccc([N+](=O)[O-])cc1Cl | -3.7% | 5.7% | 1.2 | 1.8% | -2.6%[60.1 µM] | -20.2%
O=c1c2ccccc2sn1-c1ccc(F)cc1 | -4.6%[11.6 µM] | ? | -88.7* | . | -2.3% | 5.3%
O=C(c1ccc2c(=O)n(Cc3ccco3)c(=S)[nH]c2c1)N1CCN(Cc2ccc3c(c2)OCO3)CC1 | . | 89.1µM* | . | . | ? | .
CCCCN1CC(N2CCN(C(=O)c3ccco3)CC2)CS1(=O)=O (stereo unspecified) | 4.1% | . | -4.1 | . | . | .
C#CCOC(=O)c1ccccc1C(=O)O | -3.1% | 79.4µM* | 1.3 | -0.1% | -8.0% | 5.7%
Cc1sc2ccccc2[n+]1CC(=O)c1ccc(F)cc1 | . | 25.7% | . | . | -18.1% | .
Cc1cccc(C)c1NC(=O)C1(C)CSCC(=O)N1CCc1c[nH]c2ccccc12 (stereo unspecified) | 4.0% | . | 1.2 | . | . | .
Cc1ccc(S(=O)(=O)Nc2ccccc2OC(C(=O)OC(C)(C)C)C(=O)OC(C)(C)C)cc1 | -0.3% | . | -8.7 | . | . | .
COC(=O)c1[nH]c2c(c1C)C(=O)CC(c1cccs1)C2 (stereo unspecified) | -6.1% | 0.4% | -3.9 | 0.2% | -8.0% | -7.8%
SMILES | WRN helicase inh | POLI inh | PI5P4Ka inh | Pol beta inh | Pol kappa inh | Pol eta inh
CCOC(=O)CNS(=O)(=O)c1cc(-c2nn(C)c(=O)c3ccccc23)ccc1C | -29.2% | 25.1µM* | ? | 35.5µM* | ? | ?
Cn1c(SCC(=O)Nc2ccccc2)nnc1-c1ccccc1 | . | 11.6% | . | -10.1% | -7.2%[60.1 µM] | -7.0%
COc1ccc2c(c1)c1c(c(=O)n(Cc3ccccc3)c(=O)n1Cc1ccccc1Cl)n2C | . | 20.0% | . | -0.5% | -5.2% | -3.4%
O=C(c1ccc2c(c1)N(Cc1ccccc1)C(=O)c1ccccc1S2(=O)=O)N1CCN(c2ccccn2)CC1 | . | 29.6% | . | ? | -9.3% | .
CCC1CN(C(=O)N2CCC(C(=O)NCc3ccc(OC)cc3OC)CC2)c2cc(C)ccc2O1 (stereo unspecified) | . | 91.7% | . | -8.3% | -11.1% | 6.2%
Cc1cccc(-c2nc(SCCCOc3ccc(Cl)c(C)c3)n3[nH]c(=O)cc3n2)c1 | . | -10.2% | . | 11.5% | 21.6% | 4.1%
COc1cc(-c2nnc(SCCOc3ccc(Cl)cc3C)o2)cc(OC)c1OC | . | -10.1% | . | 5.6% | -6.2% | -15.8%
COc1cccc(C(=O)NC(=S)Nc2ccc(Cl)cc2C(=O)O)c1 | 7.7% | 35.6% | -63.1* | -0.3% | 3.5% | -17.8%
COc1cccc(=O)c2c(C)n(C)c(C)c12 | -28.4% | 39.8µM* | -13.9 | 25.1µM* | ? | ?
CNc1ncnc2c1ncn2[C@H]1CN(Cc2ccc(F)cc2)C[C@@H](CO)O1 | -4.6% | . | -2.2 | . | . | .
CN(C)c1ccc(/C=C/c2ccnc3ccc(I)cc23)cc1 | . | 2.6% | . | . | -20.8% | .
O=c1nc(SCc2c(F)cccc2Cl)nc(-c2ccc(Cl)cc2)[nH]1 | 6.8%[11.6 µM] | 24.7% | 39.3 | 2.6% | -1.2% | 89.1µM*
COc1cccc(/C=C/c2cnc3ccccc3n2)c1OC | . | 21.4% | . | . | 3.2% | .
Cc1ccc(NC(=O)CN(C)C(=O)Cn2ncc(Cl)c(Cl)c2=O)cc1 | ? | 44.7µM* | ? | ? | -16.1% | ?
Cc1noc(/C=C/c2ccc(-c3ccccc3Cl)o2)c1[N+](=O)[O-] | -6.8% | ? | 3.5 | 36.5% | 420.3% | 12.6µM*
N#Cc1cc2nc(O)c(O)nc2cc1[N+](=O)[O-] | -20.9% | ? | -57.3* | ? | 5.4%[60.1 µM] | ?
O=C(C1COc2ccccc2O1)N1CCCC1 (stereo unspecified) | 7.0% | -0.9% | -3.0 | -21.9% | 8.8% | -11.4%
CCCCCCCCCCCCCCCCCC(=O)OC[C@@H](O)[C@H]1OC[C@H](O)[C@H]1O | . | . | . | . | 0.5%[60.1 µM] | .
Cc1ccnc(NS(=O)(=O)c2ccccc2)c1 | -0.5% | 5.1% | 3.0 | -2.0% | -12.2% | -9.4%
CCNc1nc(NCC)n2c(SCC(=O)Nc3cccc(Cl)c3)nnc2n1 | -14.8% | ? | -0.2 | . | ? | 14.1µM*
COc1ccc(C(=O)/C(=C\c2ccco2)N2C=CC=CC2=C(C#N)C#N)cc1 | ? | ? | -7.4 | -3.2% | -3.2% | ?
Cc1nn(-c2ccc(Cl)cc2)c(Cl)c1/C=N/NC(=O)c1ccc(NS(=O)(=O)c2cccs2)cc1 | -21.4% | -3.6% | -65.9* | . | -16.0% | 79.4µM*
